High-throughput results: PubChem BioAssay, National Center for Advancing Translational Sciences (NCATS)
Shown are actives, neighbours in structure and some others; about 1.8% of the full set was active somewhere.
Peg3 imprint: qHTS Assay for Compounds that Induce Erasure of Genomic Imprints; 0.02% of 110,000 active; mouse ES Peg3-LacZ reporter, beta-gal luminescence, 40 h; Potency, µM (doses to about 60.7 µM), for the others: top-dose activity change, positive = activation, actives largely listed as activators; AID 1948, 2009
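Readout: BetaGlo luminescence (5 min, room temp) for LacZ from the normally silent maternal Peg3 allele in female Peg3LacZ-Neo ES cells. Cells 300/well, 40 h, 37C, 5% CO2. Data normalized per plate to negative controls.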
p53ts 32C kill: qHTS Screen for Compounds that Selectively Target Cancer Cells with p53 Mutations: Cytotoxicity of p53ts Cells at the Permissive Temperature. H1299-p53A138V at 32C, ATP luminescence viability, 24 h. Potency, µM (highest dose often 46.1 µM), without a hit: top-dose activity change, negative = cytotoxicity, hits mostly cytotoxic. 0.93% of 130,000 active;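 further: 0% = DMSO and -100% = full killing by reference compound; nearly all actives have a fitted effect of over 55% in size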
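ATP-content luminescence (ATPlite) read-out after 24 h compound exposure at 32C in H1299-p53A138V cells (600/well). Tested up to 46 uM. Normalized to DMSO (0%) and 100 uM tamoxifen (100% killing); Hill-fit AC50.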
IkB signaling: IkB Signaling | 0.04% of 110,000 active | Potency, µM (top dose mostly 57.1 µM), inactives show at the top dose IkBa stabilization activation | ABC-DLBCL IkBa-CBG/CBR dual luciferase ratio, 4 h; response scale: scaled: untreated 0%, proteasome inhibitor 100%; active means well fitted curve in the direction sought with a large enough effect in the signal ratio, not every such curve was filed as active; inconclusive means small, poorly fitted or top-dose-only effect, or a change in a side signal; the % refers to the signal ratio;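 further: the direction sought is a rising ratio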
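Curves were fitted separately to fusion (green), unfused (red) and ratio luminescence, then classed by r2, magnitude and activity. Cells: OCI-Ly3, 4 h compound plus doxycycline at 37C; 10 uM MG-132 defined full response.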
p53ts 39C kill: qHTS Screen for Compounds that Selectively Target Cancer Cells with p53 Mutations: Cytotoxicity of p53ts Cells at the Nonpermissive Temperature; H1299-p53A138V viability at 39C, ATP luminescence, 24 h; 1.5% of 130,000 active; Potency, µM (titrated, usually from 46.1 µM), without a hit: at the top dose activity change, negative = cell killing, hits mostly cytotoxic; AID 902, 2007; further: on the % scale 0 is the no-effect control and ±100 the full control effect; nearly all actives have a fitted effect of over 55% in size
Active calls of the source: *; ! = repeats disagree; [ ] = remark or other dose. Unless noted, the call rests on the fitted dose curve; in most records, active means well fitted curve in the direction sought with a large enough effect; inconclusive means small, poorly fitted or top-dose-only effect, or another doubt; inactive means no such curve, though single readings can be large; an effect the other way counts as inactive or inconclusive. Potency means the concentration at half of the fitted maximal effect.

Screening Cc1ccc(C(=O)Nc2c(C(=O)Nc3ccc(C)c(C)c3)sc3nc(C)cc(C)c23)cc1 returned Peg3 imprint -5%[10.9 µM], p53ts 32C kill -24%, IkB signaling -1% and p53ts 39C kill 6.3µM*.
For CC(C)C(=O)CP(=O)(O)O the results were Peg3 imprint -2%[10.9 µM], p53ts 32C kill 1%[9.22 µM], IkB signaling -1%[11.4 µM] and p53ts 39C kill -2%[9.22 µM].
Screening Cc1ccccc1Cn1cccc(C(=O)Nc2nc3ccccc3s2)c1=O returned Peg3 imprint -29%[10.9 µM], p53ts 32C kill 11%, IkB signaling 3% and p53ts 39C kill 10µM*.
`CC(=O)Oc1ccc(/C=C/c2cc(OC(C)=O)cc(OC(C)=O)c2)cc1` gave Peg3 imprint -51%, p53ts 32C kill 7.9µM* and p53ts 39C kill 6.3µM*.
`Cc1ccc(C2N(c3cc(C)on3)C(=O)C3CCCN32)cc1` (centres undefined) gave Peg3 imprint -7%, p53ts 32C kill -6%, IkB signaling 0% and p53ts 39C kill 6%.
For Cc1oc2ccc(O)c(CN3CCCCCC3)c2c1C(=O)Nc1cccc(Cl)c1C the results were Peg3 imprint -14%[10.9 µM], p53ts 32C kill -11%, IkB signaling inconclusive and p53ts 39C kill 16µM*.
Screening Cc1oc(-c2ccccc2Cl)nc1CN1C(=O)CN=C(c2ccccc2)c2cc(Cl)ccc21 returned Peg3 imprint -14%[10.9 µM], p53ts 32C kill -4%, IkB signaling inconclusive and p53ts 39C kill -8%.
Screening CCCCOC(=O)C1=C(N)OC2=C(C(=O)CC(C)(C)C2)[C@]12C(=O)N(C)c1ccccc12 returned Peg3 imprint -6%, p53ts 32C kill -1%, IkB signaling -2% and p53ts 39C kill 4%.
O[N+]1=CC=CCC1=S.On1ccccc1=S.[Zn] was read as Peg3 imprint -31%, p53ts 32C kill 0.79µM* and p53ts 39C kill 4µM*.
For [CH3][Hg][Cl] the results were Peg3 imprint -46%, p53ts 32C kill 9%[1.84 µM], IkB signaling inconclusive and p53ts 39C kill 16µM*.
OC1(CN2CCOCC2)C2CC3CC(C2)CC1C3 (centres undefined) was read as Peg3 imprint -3%, p53ts 32C kill -5%, IkB signaling 1% and p53ts 39C kill -22%.
`Cc1nc2c(=O)n(C)c(=O)nc-2n(C)n1` gave p53ts 32C kill 1.1µM* and p53ts 39C kill 2µM*.
For [Cd+2].[Cl-].[Cl-] the results were Peg3 imprint -22%, IkB signaling 4µM* and p53ts 39C kill 1.3µM*.
NC1(c2ccccc2Cl)CCCCC1=O (centres undefined) was read as Peg3 imprint 1%.
`COc1ccc2[nH]cc(CCN)c2c1` gave Peg3 imprint -18%, p53ts 32C kill 8%, IkB signaling 0% and p53ts 39C kill 6%.
Screening CCC(C)(C)n1nnnc1C(c1cccs1)N1CC=C(c2ccc(F)cc2)CC1 (centres undefined) returned Peg3 imprint -13%, p53ts 32C kill 2%, IkB signaling inconclusive and p53ts 39C kill -1%.
For Cc1oc(-c2cccc(Cl)c2)nc1CN1CCC(C(=O)NCCCN2CCN(c3cccc(Cl)c3)CC2)CC1 the results were Peg3 imprint -9%[10.9 µM], p53ts 32C kill -17%, IkB signaling inconclusive and p53ts 39C kill 10µM*.
Screening Oc1ccc2c3c1O[C@H]1c4c(c5ccccc5n4Cc4ccccc4)C[C@]4(O)[C@H](C2)N(CC2CC2)CC[C@@]314 returned Peg3 imprint -29%, p53ts 32C kill inconclusive, IkB signaling inconclusive and p53ts 39C kill 32µM*.
Screening O=c1[nH]c2ccccc2n1C1CCN(CCCC(c2ccc(F)cc2)c2ccc(F)cc2)CC1 returned Peg3 imprint -28%, p53ts 32C kill 25µM*!, IkB signaling 1% and p53ts 39C kill 16µM*.
CCCCCCCCCOc1ccc2[nH]cc(CCN)c2c1 was read as Peg3 imprint -34%, p53ts 32C kill inconclusive, IkB signaling inconclusive and p53ts 39C kill 32µM*.
Screening COc1ccc(/C=C/C(=O)Nc2ccc(C)cc2)cc1 returned Peg3 imprint -14%[10.9 µM], p53ts 32C kill inconclusive, IkB signaling 6% and p53ts 39C kill -14%.
For CCn1nc(-c2ccccc2)nc2c(=O)n(C)c(=O)nc1-2 the results were Peg3 imprint -98%, p53ts 32C kill 0.63µM*, IkB signaling inconclusive and p53ts 39C kill 4µM*.
